# Screening results deposited in PubChem BioAssay by several laboratories.
# Compounds with a hit are over-represented: about 2.2% of the library has one in this group of screens.
# SMARCA2 activ – activators of SMARCA2 function. MG213 cells, MMTV-luciferase reporter, dexamethasone, overnight. activation, % at 9.1 µM. 370,000 compounds, 1% hits. AID 652017; in the data active means activation above about 7.8%;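 further: 0% = vehicle wells and 100% = reference activator wells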
# HIF activator – HIF pathway transcriptional activation. activation, % at 7.5 µM (by protocol). U2OS HRE-luciferase reporter, luminescence; normalized: DMSO 0%, desferrioxamine 100%. 300,000 compounds, 0.32% hits;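 active means mean activation of at least 10% of the iron chelator positive control signal, with at least half of replicates also reaching 10%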
# GAA850 FXN act – increases GAA850 frataxin promoter reporter activity; 360,000 compounds, 0.56% hits; activation, % at 6 µM; HEK293 lucGAA850 FXN promoter luciferase reporter, 24 h; percent of 10 µM SAHA response; AID 540364;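 active means activation above the average of all compounds screened plus 3 SD, cutoff fixed separately per campaign, cut at about 7.5% in these data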;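 further: 0% = DMSO wells and 100% = 10 µM SAHA wells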
# GalR3 antagonist – blocks the human galanin receptor 3; HEK293 GalR3-CNG cAMP membrane potential fluorescence; galR3 body fused to GalR1 C-terminus; AID 651719; inhibition, % at 3 µM; O60755; 360,000 compounds, 0.44% hits;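 active means inhibition above the screen-wide average plus 3 SD, cut at about 13% in these data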;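 further: forskolin and galanin both at EC90 stimulate the cells; cAMP rise reported by CNG channel membrane potential dye signal; 0% = forskolin plus galanin with DMSO and 100% = forskolin alone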
# Target sequence (O60755 1-299 limits assumed): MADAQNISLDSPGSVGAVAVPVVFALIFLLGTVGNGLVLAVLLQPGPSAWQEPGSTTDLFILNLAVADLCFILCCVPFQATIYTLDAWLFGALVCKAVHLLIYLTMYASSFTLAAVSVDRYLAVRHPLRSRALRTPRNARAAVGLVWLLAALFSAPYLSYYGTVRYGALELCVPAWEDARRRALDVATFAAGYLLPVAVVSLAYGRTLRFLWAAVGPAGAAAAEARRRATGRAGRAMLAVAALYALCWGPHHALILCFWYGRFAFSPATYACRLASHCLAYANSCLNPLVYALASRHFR
# Hsp70 act – transcriptional activators of Hsp70. HeLa Hsp70 promoter luciferase reporter, luminescence; scaled: vehicle 0, proteasome-inhibitor control 100%. activation, % at 10 µM. 200,000 compounds, 0.04% hits;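 active means activation above the mean across all tested compounds plus 3 SD, cutoff set per campaign, cut at about 5.5% in these data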;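 further: 100% = MG132 at 30 µM as the positive control and 0% = DMSO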
# GalR3 antag conf – GalR3 (human) antagonism, confirmation; 1,600 compounds, 59% hits; shares compounds with GalR3 antagonist; HEK293 GalR3 CNG cAMP biosensor, membrane potential fluorescence; galR3 fused to GalR1 carboxy tail; challenged with forskolin and galanin at EC90; inhibition, % at 3 µM; AID 652245;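 active means inhibition above the primary screen's cutoff, the mean inhibition of all screened compounds plus 3 SD, cut at about 13% in these data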;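 further: 0% = forskolin plus galanin and 100% = forskolin alone with DMSO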
# CNG parental – acts as nonspecific agonist in parental HEK-CNG cells | shares compounds with GalR3 antagonist | HEK293-CNG parental cells, cAMP membrane potential fluorescence; normalised: DMSO wells 0%, forskolin wells 100% | activation, % at 3 µM | 1,600 compounds, 10% hits | AID 652268; in the data active means activation above about 1.3%
# * marks the source's active call; other numbers are inactive results; / = no result given.
SMILES,SMARCA2 activ,HIF activator,GAA850 FXN act,GalR3 antagonist,Hsp70 act,GalR3 antag conf,CNG parental
CC1=CC(C)(C)N2C(=O)C(=Nc3ccc(O)cc3)c3cccc1c32,7.3,0.5,3.2,16.1*,/,1.5,0.5
Cc1cccc(-n2ncc3c2CCCC3NC(=O)C2(C(N)=O)CC2)c1C (stereo not given),-4.3,0.4,-5.1,114.3*,/,105.9*,-0.9
O=C(c1sccc1Cl)N1CCC(n2nnc3ncccc32)CC1,1.5,/,/,/,/,/,/
Cc1cc(C(=O)COC(=O)c2ccc3c(c2)NC(=O)CS3)c(C)n1CC1CCCO1 (stereo not given),-3.4,0.2,2.0,22.9*,-0.4,17.8*,0.6
CCOC(=O)c1c(C)[nH]c(C(=O)COC(=O)[C@H](C)NC(=O)c2ccccc2Cl)c1C,2.5,2.1,7.0,17.9*,-0.1,14.1*,0.1
COC(=O)CSc1nc(N)c(C#N)c(-c2ccc(O)cc2)c1C#N,-0.7,-0.6,4.4,44.9*,/,73.7*,0.5
O=C(OCN1C(=O)c2ccccc2C1=O)c1cc(S(=O)(=O)N2CCOCC2)ccc1F,1.5,/,1.3,12.6*,/,23.5*,-0.1
Nc1[nH]c(C(=O)c2ccccc2)c(-c2ccccc2)c1C(=O)NCCc1c[nH]c2ccccc12,4.1,/,/,-7.0,/,/,/
CCCCCCn1c(NCC)nc2c1c(=O)n(C)c(=O)n2C,-5.6,1.0,-3.4,31.6*,-0.2,76.6*,0.5
CCn1nc(NS(=O)(=O)c2ccccc2)c2cc3cccc(C)c3nc21,3.5,0.1,-1.2,-2.8,0.5,/,/
O=C(CNSc1ccc([N+](=O)[O-])cc1[N+](=O)[O-])OCc1ccccc1,-0.3,/,/,-2.8,/,/,/
CCC(=O)c1ccc(OCc2ccc(C(=O)c3ccccc3)cc2)cc1,-3.1,-0.9,-0.9,37.4*,-0.5,88.0*,-0.4
Nc1nc(-c2ccc3c(c2)OCCO3)cs1,5.3,-0.2,5.7,23.2*,-0.1,29.3*,0.3
C=C(C)C#CCNCc1ccccc1,-3.1,/,/,/,/,/,/
COC(=O)[C@]12C[C@H](CC(=O)N3CCCC3)C(=O)N(CCc3ccc(OC)c(OC)c3)C1=C[C@H](COCc1ccccc1)O[C@@H]2C,-1.1,/,/,/,/,/,/
S=C(NCCc1ccccc1)Nc1cccc2cnccc12,-5.0,-0.4,-0.9,32.7*,-0.4,103.3*,-0.3
C=C1CC(COc2ccc3c(C)c(Cl)c(=O)oc3c2)(c2ccccc2)OC1=O (stereo not given),-9.9,/,6.7,37.5*,/,17.6*,2.9*
CC(=O)Nc1nc2ncccn2c1-c1ccc(C)cc1,4.3,/,/,/,/,/,/
COC(=O)[C@]1(CNC(=O)C(C)(C)C)CC(=O)N(C)[C@@H]1c1ccccc1,-1.7,/,/,/,/,/,/
CN(c1ccc(NC(=O)CCc2c[nH]c3ccccc23)cc1)c1ccccn1,-3.0,/,/,-7.0,/,/,/
CCN(CC)S(=O)(=O)c1ccc(O)c(NC(=O)c2ccc(N3CCOCC3)c([N+](=O)[O-])c2)c1,3.0,-0.4,3.5,22.7*,-0.6,11.2,0.4
CCN(CC(=O)Nc1ccc2c(c1)OCCO2)C(=O)/C=C/c1ccc(F)cc1,1.3,0.9,2.5,12.8*,0.3,28.2*,2.4*
CCCc1nc(NCc2ccccc2)c(C#N)c2c1CCCC2,-3.0,0.0,0.3,16.9*,-0.5,3.7,1.0
CCOC(=O)c1c(CSC(=N)N)n(C)c2cc(Br)c(OC(C)=O)cc12,3.3,2.1,6.3,-6.2,/,/,/
O=C(NCCc1ccccc1Cl)[C@@H]1CCCN1C(=O)[C@@H](NC(=O)N1CCOCC1)C1CCCCC1,-3.1,/,/,-6.5,/,/,/
SMILES,SMARCA2 activ,HIF activator,GAA850 FXN act,GalR3 antagonist,Hsp70 act,GalR3 antag conf,CNG parental
O=C(NCCc1c[nH]c2ccccc12)OCc1cn(Cc2ccc(F)cc2F)nn1,-1.7,/,/,/,/,/,/
C=CCN(CC#Cc1ccccc1)Cc1ccc(OC)cc1,-1.9,/,/,/,/,/,/
Cc1cc(C(=O)CSc2nc(N)cc(=O)[nH]2)c(C)n1-c1ccc(OC(F)F)cc1,-5.7,-0.7,-1.9,14.4*,-0.1,97.9*,-0.2
Cc1ccc(-n2c(SCC(=O)Nc3ccccc3-c3ccccc3)nnc2-c2cccnc2)cc1,0.2,/,/,/,/,/,/
CC(C)(C)OC(=O)N1C[C@@]23C[C@H](c4cccc(F)c4)[C@@H](C[C@@H]2S1(=O)=O)O3,-1.0,/,/,-6.0,/,/,/
CCCC#C/C(CCC)=C1\c2ccccc2C(=O)N1c1ccccc1,0.1,/,/,-6.3,/,/,/
CCCN(CC(=O)Nc1ccc(Cl)cc1Cl)Cc1cc(=O)n2ccsc2n1,-2.3,-0.2,0.6,17.0*,-0.4,23.8*,0.3
CCC(C)[C@H](NS(=O)(=O)c1ccc(C)cc1)C(=O)N1CCC(C(=O)N[C@H](C(=O)O)c2ccccc2)CC1 (stereo not given in full),1.1,-0.3,0.2,30.0*,/,11.6,0.1
O=C(NNc1ccnc2cc(Cl)ccc12)C1CCCCC1,-2.9,-0.1,-3.8,27.0*,-0.1,111.6*,0.1
CNC(=S)N/N=C/c1ccc(OCC(=O)Nc2c(C)cc(C)cc2C)c(OC)c1,-2.3,-1.1,2.5,19.1*,-0.2,23.0*,-0.3
CCCCS(=O)(=O)NCC1CCN(C(=O)C(=O)c2cc3ccccc3o2)CC1,-4.7,/,/,-3.2,/,/,/
CC(C)C(=O)NC(c1cccc([N+](=O)[O-])c1)c1c(O)ccc2ccccc12 (stereo not given),-1.0,-0.2,3.4,16.4*,-0.2,-4.7,0.6
Cc1ccccc1CS(=O)(=O)Cc1ccc(C(=O)Nc2cccc(Cl)c2F)o1,-0.7,/,/,/,/,/,/
Cc1nn(C)c(C)c1CNC(=O)Nc1cccc(Cl)c1,7.0,3.4,4.4,6.0,0.8,/,/
COc1ccc(NC(=O)c2ccc(CNS(=O)(=O)c3cccc(OC)c3)cc2)cc1,-1.2,0.5,-1.6,-1.4,-0.1,/,/
COc1cccc(S(=O)(=O)NCc2ccc(C(=O)Nc3ccc(Cl)c(Cl)c3)cc2)c1,-2.9,-0.8,0.0,16.7*,-0.4,54.6*,-2.2
CC1=CC(=O)C(C(C)C)=C/C1=N/OS(=O)(=O)c1ccccc1,-15.4,-3.3,1.4,91.6*,/,35.1*,-0.5
